From PubChem
Pf Dd2 growth = Plasmodium falciparum Dd2 growth inhibition; P. falciparum Dd2 growth, SYBR Green, 72 h; Potency, µM (highest dose often 28.9 µM), actives largely listed as inhibitors; 120,000 tested, 4.3% active; AID 1347417; active = well fitted inhibition curve with a large enough effect; also: nearly all actives have a fitted effect of over 65% in size
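Readout: SYBR Green fluorescence, 485 nm excitation, 535 nm emission, after ~16 h lysis at 37C. Before that, Dd2-infected red cells (2.5% hematocrit) grew 72 h with compound, 29 uM top final concentration.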
Of the large screens only hits and unclear results are named; the others gave an inactive call. This is one part of a sample in which hits are shown more often than they occur.

COC(=O)CNC(=O)C1CN(c2cccc(OC)c2)C(=O)N1 (stereo unspecified)	none
COc1cccc(-c2noc(CC3CCN(C(=O)c4ccccc4C)CC3)n2)c1	none
O=C1NC2(CCCN([S+](=O)([O-])c3ccccc3)C2)Oc2ccccc21 (stereo unspecified)	none
CCN(CC)c1cc(CCC(=O)NCCc2ccccn2)ccn1	none
O=C1CCN(Cc2ccncc2F)CCCC(c2nc(-c3cccnc3)no2)CCN1 (stereo unspecified)	none
O=C(NCc1cccnc1)c1nc(-c2ccc(Cl)nc2)c2ccccn12	none
COc1ccc(Nc2nc(-c3ccccc3F)nc3ccccc23)cc1OC	none
COc1ccc(F)cc1S(=O)(=O)N1CCCC(Cn2c(C3CC3)nc3cccnc32)C1 (stereo unspecified)	none
O=C(CC1CCCCC1)Nc1cccc(-c2nnc3n2CCCC3)c1	none
CC(C)N1C(=O)C2(CCCC2)C1C(=O)N1CCN(C2CCCCC2)CC1 (stereo unspecified)	Pf Dd2 growth 10µM
O=C(NCC1COc2ncncc2C(=O)N1Cc1ccccc1)c1cccs1 (stereo unspecified)	none
CN(C)C[C@@H]1CN(Cc2ccccc2)C[C@H]1NC(=O)c1nccn1C	none
c1ccc(-c2ccc3ncc(Nc4ccc(N5CCOCC5)cc4)n3n2)cc1	none
O=C(c1ccco1)N1CCN(C(=O)c2cnn(-c3cccc(F)c3)c2C2CCNCC2)CC1	none
CC(C)(C)OC(=O)N1CCC(c2c(C(=O)O)cnn2-c2ccc(F)cc2F)CC1	none
Cc1ccccc1OCc1nc(C2CN(C(=O)Cc3cccc(F)c3)C2)no1	none
Cn1cccc1C(=O)N1CCn2c(nnc2[C@@H]2C[C@@H](O)CN2Cc2ccccc2)C1	none
COc1ccc(-c2ccc3nnc(CNC(=O)c4sccc4C)n3n2)cc1	none
O=C(C1CC1)N(C1CCOCC1)C1CCN(S(=O)(=O)c2cc(F)cc(F)c2)CC1	none
CN1CCC(N2CCN(S(=O)(=O)c3ccccc3C(F)(F)F)CC2)C1=O (stereo unspecified)	none
COCC(=O)N1C[C@@H]2C[C@H]1C(=O)N(Cc1ccc(OC(F)(F)F)cc1)c1ccccc1O2	none
Cc1cc(C)cc(OCC(=O)Nc2ccc(-c3nc4ncccc4o3)cc2C)c1	none
COCCN1CCN(C[C@@H]2C=C(C)[C@H](Cc3nnc(-c4cccnc4)o3)C[C@H]2C(C)C)CC1	none
CCc1ccc(-c2nc3cc(NC(=O)c4ccc(C)c(C)c4)ccc3o2)cc1	none
COCCC(=O)N1CCCCCCN(C)C(=O)[C@@H]2CCC[C@@H]21	none
CCOC(=O)c1ccc(NC(=O)c2c(NCc3cccs3)sc3c2CCCCC3)cc1	Pf Dd2 growth 10µM
O=C(c1cccc(Cl)c1)N1CCC(c2nn(-c3ccc(Cl)cc3)c(=O)[nH]2)CC1	none
CCOC(=O)C1(Cc2ccccc2C)CCCN(Cc2cn(CC(N)=O)c3ccccc23)C1 (stereo unspecified)	Pf Dd2 growth 14µM
CC(NC(=O)Cn1c(=O)oc2cc(S(=O)(=O)N3CCCCCC3)ccc21)c1ccccc1 (stereo unspecified)	none
CN(Cc1ccccc1)C(=O)c1cccc2c1CCN2C(=O)Nc1ccccc1	Pf Dd2 growth 6.31µM
O=C1NCCCCCCN(S(=O)(=O)c2ccccc2)[C@H]2CCC[C@@H]12	none
CCOc1ccccc1C1NC(=O)N(CC(=O)N2CCN(c3ccc(F)cc3)CC2)C2=C1C(=O)OC2 (stereo unspecified)	none
COc1ncccc1-c1cnc2[nH]cc(CC(=O)Nc3ccccc3)c2c1	none
CCn1cc(C(=O)NCc2ccccc2Cl)c(=O)c2cc(S(=O)(=O)N3CCc4ccccc4C3)ccc21	Pf Dd2 growth 10µM
COc1ccc(CCNC(=O)Cc2ccc(N(Cc3ccccc3)C(=O)c3ccco3)cc2)cc1	none
CC(=O)N1CCN(Cc2nc3c(n2Cc2ccccc2)C(=O)N(Cc2cccc(Cl)c2)CCN3)CC1	none
CN(C)S(=O)(=O)N1CCCN(Cc2ccncc2)C(c2ccccc2)CC(=O)NCC1 (stereo unspecified)	Pf Dd2 growth 10µM
COc1ccc(NC(=O)c2c(NC(=O)c3cccc(C)c3)sc3c2CCC3)cc1	none
O=C(CN1CCCC1=O)N1CCC2(CC1)NCCc1c2[nH]c2ccccc12	none
Cc1ccc(S(=O)(=O)c2nc(-c3cccc(C)c3)oc2N2CCN(c3ccccc3)CC2)cc1	Pf Dd2 growth 10µM
COc1ccc(N2CC3CCC(C2)N3Cc2cccc(-c3cccnc3)c2)cc1	Pf Dd2 growth 11µM
CNC(=O)[C@@H]1C[C@@H](O)CN1C1CCN(C(=O)CC2CCCC2)CC1	none
O=C(NCc1c[nH]c2ncccc12)c1cccc2[nH]ccc12	none
COc1cccc(C(=O)NCCC2CCN(C(=O)Nc3ccccc3F)CC2)c1	none
Cn1nc2n(c1=O)CCN(C(=O)CCCc1nc3ccccc3s1)CC2	none
COc1ccccc1CC(=O)N1CC[C@@H]2NC(=O)[C@H]3C[C@H](NC(=O)C4CCCC4)CN3C(=O)[C@H]21	none
CCCCCN(CCC(=O)NCc1ccc2c(c1)OCO2)C(=O)c1cc(C)oc1C	none
COc1cccc(NC(=O)C2CC(=O)N(c3n[nH]c4cc(Br)ccc34)C2)c1 (stereo unspecified)	none
CN(C)c1cc(=O)c2ccnc(Nc3ccccn3)c2o1	none
CS(=O)(=O)c1ccc2c(c1)nc1n2[C@@H](CNCc2ccncc2F)COC1	none
CC1=C[C@@H](CNC(=O)C2CC2)[C@H](C(C)C)C[C@H]1CC(=O)N1CCOCC1	none
CCOc1ccc(-c2ccc(NS(=O)(=O)c3cc(C)ccc3OC)cc2)nn1	Pf Dd2 growth 10µM
COC(=O)c1ccc(OCC2c3cc(OC)c(OC)cc3CCN2C(=O)c2ccccc2F)cc1 (stereo unspecified)	Pf Dd2 growth 10µM
CC(C)(C)CC(=O)N1CC[C@@H](CC(=O)O)[C@@H](CCN2CCN(c3cccc(C(F)(F)F)c3)CC2)C1	none
O=C(Nc1ccccc1)N1CCC(Oc2ccccc2-c2nc(-c3cnccn3)no2)C1 (stereo unspecified)	none
COc1cc(CN2CCC3(CC2)Cc2ccccc2CNC3=O)cc(OC)c1	none
CC(C)(C)C(=O)N[C@H]1CO[C@H]2[C@@H]1OC[C@@H]2Nc1nccc(-c2cccc(C#N)c2)n1	none
C[C@H]1[C@@H]2[C@H]3OC(=O)[C@@H](C)[C@@H]3CC[C@@]2(C)CC[C@@H]1NC(=O)C1CCCCC1	none
O=C1NCCCCCN(C(=O)C2CCC2)[C@H]2CCCC[C@@H]12	none
